From PubChem BioAssay (NCATS)
For part of these data: Results with a measured potency or affinity are listed apart. The source made the active and inactive calls. No rule for the calls is given here.

Experiments:
[1] = Ebola virus entry assay, green fluorescence channel
[2] = Ebola virus entry assay, blue channel fluorescence
[3] = Ebola virus entry assay, ratio channel
[4] = Ebola virus entry assay, green channel fluorescence
[5] = Ebola virus entry assay, reporter ratio channel; Channel type: primary
[6] = Ebola virus entry assay, blue channel (ratio component)

Measured: efficacy
For efficacy in this document: 0% is about no effect.

CC(C)c1cc2c(cc1S(=O)(=O)O)[C@@]1(C)CCC[C@@](C)(C(=O)O)[C@@H]1CC2
inactive: [1] -15.6% | [2] | [3] | [4] | [5] | [6]

COc1ccc2c(c1)C(=O)N(CCc1ccc(S(=O)(=O)NC(=O)NC3CCCCC3)cc1)C(=O)C2(C)C
inactive: [1] -16.1% | [2] | [3] | [4] | [5] | [6]

CN(C)C(=O)CNC(=O)Cc1ccccc1
inactive: [1] 16.6% | [2] | [3] | [4] | [5] | [6]

COc1ccc2[nH]c(S(=O)Cc3ncc(C)c(OC)c3C)nc2n1 (stereo unspecified)
inactive: [1] 29.9% | [2] | [3] | [4] | [5] | [6]

Clc1ccc(C(Cn2ccnc2)OCc2ccc(Sc3ccccc3)cc2)c(Cl)c1 (stereo unspecified)
inactive: [1] 29.2% | [2] | [3] | [4] | [5] | [6]

O=C(O)c1cccc(-c2noc(-c3ccccc3F)n2)c1
inactive: [1] 13.1% | [2] | [3] | [4] | [5] | [6]

CC1=CC(=O)c2ccccc2C1=O
inactive: [1] 12.6% | [2] | [3] | [4] | [5] | [6]

CCCCN(CCN(CCCC)C(=O)N1CCOCC1)C(=O)N1CCOCC1
inactive: [1] 15.6% | [2] | [3] | [4] | [5] | [6]

CC1(C)O[C@@H]2C[C@H]3[C@@H]4C[C@H](F)C5=CC(=O)CC[C@]5(C)[C@H]4[C@@H](O)C[C@]3(C)[C@]2(C(=O)CO)O1
inactive: [1] 23.9% | [2] | [3] | [4] | [5] | [6]

N[C@H](C(=O)O)c1ccc(O)cc1
inactive: [1] 11.9% | [2] | [3] | [4] | [5] | [6]

CC(=O)O[C@H]1C[C@@H]2CC[C@@H]3[C@H](CC[C@@]4(C)[C@H]3C[C@H]([N+]3(C)CCCCC3)[C@@H]4OC(C)=O)[C@@]2(C)C[C@@H]1N1CCCCC1
inactive: [1] -18% | [2] | [3] | [4] | [5] | [6]
